TROY signal inh: TROY signaling inhibition; Q293 LMP1-TROYcd NF-kB luciferase reporter, 4 h; inhibition, % at 10 µM; 360,000 tested, 0.98% active;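 active means compounds whose plate-normalised and pattern-corrected inhibition of the luciferase reporter signal at the single screening dose is 50% or more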
MITF TRPM1 inh: MITF TRPM1 promoter inhibition in SK-MEL-5 cells; SK-MEL-5 TRPM1 promoter luciferase, 24 h; 330,000 tested, 0.83% active; AID 488899; inhibition, % at 12.5 µM;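 active means mean inhibition across replicates of 60% or more, whatever share of single replicates reaches that level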
TWEAK Fn14 block: TWEAK-Fn14 signaling inhibition; TWEAK-stimulated Fn14 reporter cells, luciferase luminescence, 8 h; inhibition, % at 10 µM; 360,000 tested, 2% active; AID 1159606; in the data active means inhibition above about 50%
Shn3 inh set2: inhibitors of Schnurri-3 3'UTR reporter in osteoblasts; Clone20 osteoblast Shn3 3'UTR firefly luciferase, 24 h; inhibition, % at 12.5 µM; 360,000 tested, 0.52% active; AID 588674;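 active means mean inhibition of at least 75% with every replicate also reaching 75%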;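 further: 0% = median of neutral control wells and 100% = pilot-screen positive control compound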
EBV LMP1 NFkB: reduces LMP1-driven NF-kappaB luciferase signal. LMP1-induced NF-kappaB luciferase reporter cells, luminescence. inhibition, % at 12.5 µM. 350,000 tested, 0.69% active; in the data active means inhibition above about 41%;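 further: 0% = neutral control wells and 100% = reference inhibitor control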
Peg3 prom inh: reduces Peg3 promoter-driven luciferase expression in HeLa; HeLa PEG-Prom luciferase reporter, luminescence, overnight; inhibition, % at 20 µM; 360,000 tested, 1.7% active; AID 588405;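 active means inhibition of at least 50% at 20 µM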
* = called active by the depositor; / = no result given. Most compounds without a hit are left out; they make up all but 4.1% or so of the library.

SMILES | TROY signal inh | MITF TRPM1 inh | TWEAK Fn14 block | Shn3 inh set2 | EBV LMP1 NFkB | Peg3 prom inh
O=C(COC(=O)c1ccccn1)Nc1nc(-c2cccc([N+](=O)[O-])c2)cs1 | -22 | -5 | -39 | 0 | -11 | -40
CNC[C@@H](Cc1ccccc1)NC[C@@H](CC1CCCCC1)NCCCc1ccccc1 | 37 | 98* | -64 | -2 | -41 | 99*
COc1cccc(C(=O)Nc2cc(OC)ccc2NC(=O)c2ccco2)c1 | -26 | 8 | 56* | 3 | -5 | 12
CC1=CN2C(c3cccc([N+](=O)[O-])c3)=NON(c3ccc(C)cn3)C2C=C1 (centres undefined) | 60* | / | -33 | 18 | / | 43
NCCc1ccn[nH]1 | -2 | -5 | 5 | -12 | -29 | -2
COc1ccc(-c2cc(NC=O)c3ncc(-c4cccc(C(F)(F)F)c4)n3c2)cc1OC | -13 | / | 12 | -28 | / | 29
CCc1nc(Nc2ccc(OC)c(OC)c2)c2nnn(Cc3ccccc3Cl)c2n1 | 50 | 71* | 52* | 85 | 27 | 25
Cc1nnnn1/C(=C\c1ccccc1)C(=O)OCC(=O)NC1CCCCC1 | 24 | 28 | 57* | -22 | -4 | 76*
O=C(CN1C(=O)S/C(=C/c2cccnc2)C1=O)N1CCOCC1 | -83 | -6 | -28 | 0 | 1 | 15
COc1ccc(NS(=O)(=O)c2cccc(NC(=O)c3ccc(Cl)nc3)c2)cc1 | 27 | 17 | 70* | 80 | 10 | 22
CC(=O)Nc1ccc(OCC(O)Cn2c3ccccc3c3ccccc32)cc1 (centres undefined) | 7 | 6 | 20 | -26 | -2 | 1
COc1ccc2[nH]c3c(=O)n(CCCCC(=O)N4CCC(C(N)=O)CC4)c(=S)[nH]c3c2c1 | 5 | 1 | -18 | -21 | 65* | 7
O=C(CNC(=O)c1ccccc1)N/N=C/C=C/c1ccccc1 | -9 | 7 | 7 | -5 | 1 | 20
CCOC(=O)c1oc2ccc(/C=N/O)c(Cl)c2c1C | -65 | -52 | -39 | -50 | -9 | -301
CC(C)(C)OC(=O)NCc1ccc(CNC(=O)c2nc[nH]c2C(=O)NCc2ccccc2)cc1 | 24 | -4 | 14 | 28 | 0 | 15
CCOC(=O)c1c(NC(C)=O)sc2c1CCC(C=O)=C2Sc1ccccc1 | 11 | 11 | -16 | 11 | -2 | 99*
CC(=O)N1CCN(c2ccc(NC(=O)c3ccco3)cc2Cl)CC1 | -47 | -25 | -22 | -33 | -39 | -82
COCCn1ccc2c(OCC(=O)Nc3cc(OC)ccc3OC)cccc2c1=O | -10 | 9 | -8 | -5 | 2 | 52*
Cc1ccc(NC(=O)c2ccc3c(c2)OCCO3)cc1C | 47 | 7 | 85* | 0 | 29 | -10
CCNc1nc(NC(C)C)nc(N(C#N)C(C)C(=O)N(C)C)n1 (centres undefined) | 12 | 9 | -4 | -3 | -5 | 12
CCCc1ccc(C(=O)NC(=O)c2ccccc2O)cc1 | 34 | 4 | 57* | 1 | 6 | -102
C=Cc1ccc(Cn2c(=O)n(CCCOC)c(=O)c3sccc32)cc1 | -26 | 8 | -5 | 5 | 3 | 25
Cn1ncc([N+](=O)[O-])c1C(=O)Nc1ccc2c(c1)OCCO2 | 59* | 6 | 82* | 15 | 11 | -33
CCOC(=O)C(=O)CC(=O)c1ccc2c(c1)OCCO2 | 72* | 4 | -4 | -10 | 28 | -37
CCC(C)(C)NC(=O)C(c1ccc(OC)cc1)N(C(=O)CCC(=O)Nc1cc(C)on1)c1ccc2c(c1)OCCO2 (centres undefined) | -12 | 0 | 28 | 11 | 7 | 2
SMILES | TROY signal inh | MITF TRPM1 inh | TWEAK Fn14 block | Shn3 inh set2 | EBV LMP1 NFkB | Peg3 prom inh
Cc1cc(/C=C2\SC(=S)N(C)C2=O)c(C)n1-c1cccc(O)c1 | 10 | 24 | 92* | -47 | 13 | 28
O=C(CCN1CCC(c2cccs2)=N1)c1cccs1 | -42 | / | -14 | -15 | / | -260
CCOc1cccc(/C=N/NC(=O)c2cc(C3CC3)[nH]n2)c1O | -12 | 61* | -17 | 95* | -4 | 35
Cc1ccc(CNc2ccc3c(c2)ncn3C(C)C)cc1 | -44 | -97 | 3 | / | -30 | -258
Cn1nnnc1Sc1ncnc2scc(-c3ccc(-c4ccccc4)cc3)c12 | 4 | 11 | 78* | 36 | 28 | 101*
O=C(Cc1cc(=O)[nH][nH]1)N/N=C/C=C/c1ccccc1 | 3 | -1 | 62* | -28 | -6 | -20
Cc1cc(NC2CCCC2)n2ncc(-c3ccccc3)c2n1 | 81* | -24 | 90* | -1 | 9 | -65
Cc1ccc(CNC(=O)CNC(=O)c2ccco2)cc1 | 8 | 5 | 7 | -13 | -2 | 2
Cn1nc(C(=O)NC2CCCCC2)c2c1-c1ccccc1S(=O)(=O)C2 | -20 | -7 | -1 | -4 | -2 | 18
COc1cc(N/N=C/c2ccc(N(C)C)cc2)ncn1 | 43 | 20 | 60* | 27 | 23 | -6
CCC(C)NC(=O)C1(O)c2cc(Br)ccc2NC(=O)N1c1cccc(OC)c1 (centres undefined) | -2 | -4 | 10 | 5 | 2 | 4
CCOC(=O)C1C(=O)C=C(c2ccc(C)cc2)CC1c1ccco1 (centres undefined) | -34 | -35 | -10 | -29 | 48* | -45
CN(C)CCCN(C(=O)c1ccc(S(=O)(=O)N(C)C2CCCCC2)cc1)c1nc2ccc(F)cc2s1 | -12 | 30 | -2 | -1 | -1 | 10
O=C(CCc1ccccc1)NC(c1cccs1)c1cc(Cl)c2cccnc2c1O (centres undefined) | 8 | 56 | 9 | 81 | 54* | 42
CC(C)c1ccc(/C=C/C(=O)NC(=S)Nc2ccc(CN3CCOCC3)cc2)cc1 | 71* | 9 | 100* | 45 | 11 | -45
O=C(CC1C[C@H](C(=O)N2CCCCC2)[C@@]2(CCc3ccccc3)c3[nH]c4ccccc4c3CCN2C1=O)NCc1cccc(C(F)(F)F)c1 (some centres undefined) | 18 | 30 | 49 | 81 | 3 | -1
CC(C)Cc1nnc(NC(=O)C2CCN(C(=O)c3ccc(F)cc3)CC2)s1 | -5 | 7 | 0 | -2 | 10 | 11
C/C(=N\Nc1cccc2cccnc12)c1ccccn1 | -6 | -47 | 70* | 12 | -42 | -113
Cc1ccc(-c2cnc3c(c2)C(=O)N([C@H](C)CO)C[C@H](C)[C@@H](CN(C)Cc2ccccc2F)O3)cc1 | -5 | / | 8 | 10 | -4 | -2
O=C(NC(c1ccc(-c2ccccc2)cc1)c1cnccn1)C1CCN(Cc2cccc(C(F)(F)F)c2)CC1 (centres undefined) | 25 | / | -8 | 24 | / | 33

From PubChem BioAssay
